# Experiments:
# Experiment in all cases: DAPPL (digital affinity profiling via proximity ligation, sequencing); 10 mM Tris-HCl pH 7.5, 50 mM NaCl, 1 mM DTT, 4% glycerol, room temperature, 30 min; GST-TFs on glutathione beads, 16-mer random dsDNA library, 0.1% formaldehyde crosslink after washing; high values mean tight binding
# Settings in all cases: protein: recombinant; tags: N-terminal GST; dsDNA, one strand shown
# FLI1 = target: T1, FLI1 (Homo sapiens, UniProt Q01543 1-452)
# T1 sequence: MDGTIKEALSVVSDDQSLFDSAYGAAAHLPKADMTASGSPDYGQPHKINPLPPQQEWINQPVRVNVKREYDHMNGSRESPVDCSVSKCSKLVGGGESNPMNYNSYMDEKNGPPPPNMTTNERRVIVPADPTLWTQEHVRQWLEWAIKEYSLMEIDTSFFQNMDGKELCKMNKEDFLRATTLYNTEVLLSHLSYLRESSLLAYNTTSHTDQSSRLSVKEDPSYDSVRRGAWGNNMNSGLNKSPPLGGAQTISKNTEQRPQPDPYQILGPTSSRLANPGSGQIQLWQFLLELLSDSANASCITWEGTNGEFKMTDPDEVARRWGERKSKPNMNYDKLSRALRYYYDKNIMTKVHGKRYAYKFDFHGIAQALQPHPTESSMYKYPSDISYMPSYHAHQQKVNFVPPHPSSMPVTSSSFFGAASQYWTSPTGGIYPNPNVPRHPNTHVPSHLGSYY
# Method in brief: (§1)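 Human transcription factors fused to GST were expressed in yeast, captured on glutathione beads, given DNA barcodes and pooled with a GST-only negative control. Pools were incubated with 200 nmole of a 16-mer random double-stranded DNA library in Tris/NaCl/DTT/glycerol buffer at room temperature for 30 min. They were then washed, crosslinked with 0.1% formaldehyde, proximity-ligated (BsaI/T4 ligase, 1 h, 37 °C), PCR-amplified and sequenced on an Illumina NextSeq500. Binding signal is each 6-mer's read frequency for a factor divided by its frequency for the GST control.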
# ELK1 = target: T2, ELK1 (Homo sapiens, UniProt P19419 1-428)
# T2 sequence: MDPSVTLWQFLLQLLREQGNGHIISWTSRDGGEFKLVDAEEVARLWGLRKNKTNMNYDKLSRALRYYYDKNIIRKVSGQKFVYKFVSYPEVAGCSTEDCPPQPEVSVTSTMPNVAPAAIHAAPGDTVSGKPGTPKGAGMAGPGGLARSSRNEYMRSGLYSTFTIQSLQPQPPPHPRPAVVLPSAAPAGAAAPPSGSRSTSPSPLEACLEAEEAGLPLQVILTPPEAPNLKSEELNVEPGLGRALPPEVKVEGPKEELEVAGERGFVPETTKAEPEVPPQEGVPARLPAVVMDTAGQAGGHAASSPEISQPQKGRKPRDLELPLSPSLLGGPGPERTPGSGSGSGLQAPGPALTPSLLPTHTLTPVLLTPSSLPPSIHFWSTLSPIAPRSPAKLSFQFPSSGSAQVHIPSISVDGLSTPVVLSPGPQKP
# Method in brief: as §1
# GABPA = target: T3, GABPA (Homo sapiens, UniProt Q06546 1-454)
# T3 sequence: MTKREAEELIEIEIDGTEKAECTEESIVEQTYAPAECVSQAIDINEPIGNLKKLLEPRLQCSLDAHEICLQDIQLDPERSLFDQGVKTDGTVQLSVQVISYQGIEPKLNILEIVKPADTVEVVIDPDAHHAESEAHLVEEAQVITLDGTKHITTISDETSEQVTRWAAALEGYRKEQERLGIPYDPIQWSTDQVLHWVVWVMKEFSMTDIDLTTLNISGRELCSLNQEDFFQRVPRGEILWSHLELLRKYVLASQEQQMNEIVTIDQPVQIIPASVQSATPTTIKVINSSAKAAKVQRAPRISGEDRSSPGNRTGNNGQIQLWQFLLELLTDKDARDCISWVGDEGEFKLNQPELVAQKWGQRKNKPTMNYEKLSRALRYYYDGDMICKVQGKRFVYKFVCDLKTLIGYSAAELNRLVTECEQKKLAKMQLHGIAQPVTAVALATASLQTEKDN
# Method in brief: as §1
# ERG = target: T4, ERG (Homo sapiens, UniProt P11308 1-479)
# T4 sequence: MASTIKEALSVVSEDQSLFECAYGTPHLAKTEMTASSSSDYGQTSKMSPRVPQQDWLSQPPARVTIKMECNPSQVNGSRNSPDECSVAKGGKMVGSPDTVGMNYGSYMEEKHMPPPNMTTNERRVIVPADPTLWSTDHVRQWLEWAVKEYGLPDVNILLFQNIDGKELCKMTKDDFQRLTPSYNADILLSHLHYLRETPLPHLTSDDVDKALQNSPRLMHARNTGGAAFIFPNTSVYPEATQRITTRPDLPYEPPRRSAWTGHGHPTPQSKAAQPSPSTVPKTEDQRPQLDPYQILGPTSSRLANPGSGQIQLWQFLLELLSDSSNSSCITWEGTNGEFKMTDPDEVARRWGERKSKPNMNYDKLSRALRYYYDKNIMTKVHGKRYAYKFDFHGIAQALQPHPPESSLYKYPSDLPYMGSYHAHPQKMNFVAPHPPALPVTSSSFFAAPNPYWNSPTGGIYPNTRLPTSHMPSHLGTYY
# Method in brief: as §1
# ELF1 = ELF1 (Homo sapiens, UniProt P32519 1-619)
# Method in brief: as §1
# EHF = target: T5, EHF (Homo sapiens, UniProt Q9NZC4 1-300)
# T5 sequence: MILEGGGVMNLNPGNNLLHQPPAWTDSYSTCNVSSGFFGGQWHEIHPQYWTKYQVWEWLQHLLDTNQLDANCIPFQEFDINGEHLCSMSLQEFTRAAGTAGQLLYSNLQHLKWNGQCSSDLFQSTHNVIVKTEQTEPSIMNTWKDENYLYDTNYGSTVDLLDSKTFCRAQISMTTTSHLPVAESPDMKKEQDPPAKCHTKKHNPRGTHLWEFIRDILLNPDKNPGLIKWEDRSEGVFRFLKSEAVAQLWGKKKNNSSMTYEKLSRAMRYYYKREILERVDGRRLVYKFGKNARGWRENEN
# Method in brief: as §1
# SPI1 = SPI1 (Homo sapiens, UniProt P17947 1-270)
# Method in brief: as §1
# SPIB = SPIB (Homo sapiens, UniProt Q01892 1-262)
# Method in brief: as §1
# ELK3 = target: T6, ELK3 (Homo sapiens, UniProt P41970 1-407)
# T6 sequence: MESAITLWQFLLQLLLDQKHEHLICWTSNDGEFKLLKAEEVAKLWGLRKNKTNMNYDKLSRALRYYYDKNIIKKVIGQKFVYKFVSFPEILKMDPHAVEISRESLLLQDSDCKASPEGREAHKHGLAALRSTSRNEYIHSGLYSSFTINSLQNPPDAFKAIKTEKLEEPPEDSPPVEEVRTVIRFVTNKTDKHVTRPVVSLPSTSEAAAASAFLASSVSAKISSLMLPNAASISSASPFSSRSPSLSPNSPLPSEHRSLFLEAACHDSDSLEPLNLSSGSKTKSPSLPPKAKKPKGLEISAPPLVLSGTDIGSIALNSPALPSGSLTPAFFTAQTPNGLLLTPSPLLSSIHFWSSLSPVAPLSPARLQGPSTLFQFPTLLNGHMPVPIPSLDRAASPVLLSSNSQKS
# Method in brief: as §1
# ELF1, sequence (P32519 whole entry): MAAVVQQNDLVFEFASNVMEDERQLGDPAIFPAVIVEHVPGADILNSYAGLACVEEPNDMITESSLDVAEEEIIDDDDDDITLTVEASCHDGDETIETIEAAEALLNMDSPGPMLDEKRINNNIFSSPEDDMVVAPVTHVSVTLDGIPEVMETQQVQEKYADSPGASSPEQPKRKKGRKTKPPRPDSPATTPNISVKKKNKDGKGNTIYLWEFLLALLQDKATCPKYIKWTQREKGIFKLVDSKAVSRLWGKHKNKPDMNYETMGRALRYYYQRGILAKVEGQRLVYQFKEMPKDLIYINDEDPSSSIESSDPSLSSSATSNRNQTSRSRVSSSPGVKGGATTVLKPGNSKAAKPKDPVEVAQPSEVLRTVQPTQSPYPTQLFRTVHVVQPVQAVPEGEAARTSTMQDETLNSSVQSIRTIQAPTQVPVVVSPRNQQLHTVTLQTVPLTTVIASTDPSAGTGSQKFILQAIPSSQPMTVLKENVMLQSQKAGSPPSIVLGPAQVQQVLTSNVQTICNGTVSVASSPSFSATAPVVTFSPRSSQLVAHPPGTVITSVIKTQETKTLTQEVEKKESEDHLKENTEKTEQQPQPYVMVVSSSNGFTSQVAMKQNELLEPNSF
# SPIB, sequence (Q01892 whole entry): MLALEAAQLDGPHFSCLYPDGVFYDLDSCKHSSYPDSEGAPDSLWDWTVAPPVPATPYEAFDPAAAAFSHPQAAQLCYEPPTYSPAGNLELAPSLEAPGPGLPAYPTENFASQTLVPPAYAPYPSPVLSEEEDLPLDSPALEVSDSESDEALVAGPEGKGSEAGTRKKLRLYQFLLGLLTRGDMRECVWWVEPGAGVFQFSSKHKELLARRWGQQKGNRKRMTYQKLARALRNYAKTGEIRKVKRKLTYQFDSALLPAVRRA
sequence,measurement,setting,value
TCGATT,binding signal,FLI1,"1.12 fold enrichment (6-mer frequency, TF over GST control)"
same,binding signal,ELK1,"1.11 fold enrichment (6-mer frequency, TF over GST control)"
same,binding signal,GABPA,"1.13 fold enrichment (6-mer frequency, TF over GST control)"
same,binding signal,ERG,"1.12 fold enrichment (6-mer frequency, TF over GST control)"
same,binding signal,ELF1,"1.12 fold enrichment (6-mer frequency, TF over GST control)"
same,binding signal,EHF,"1.05 fold enrichment (6-mer frequency, TF over GST control)"
same,binding signal,SPI1,"1.08 fold enrichment (6-mer frequency, TF over GST control)"
same,binding signal,SPIB,"1.15 fold enrichment (6-mer frequency, TF over GST control)"
same,binding signal,ELK3,"1.06 fold enrichment (6-mer frequency, TF over GST control)"
